Results filed as inconclusive are left out. Activity calls are given as the source filed them. Calls come from the whole dose curve; as a rule, active = well fitted cell-killing curve with a large enough effect; inconclusive = small, poorly fitted or top-dose-only effect, or effect the other way; inactive = flat fitted curve, though single readings scatter.
Experiments:
Experiment in all cases: Primary qHTS to identify gynecologic anti-cancer compounds using libraries of approved drugs and bioactive compounds (AID 1345084); note: nearly all actives have a fitted effect of over 55% in size
[1] = test system: C33A; conditions: Gynecologic cancer cell panel viability, ATPlite luminescence, 48 h; series mostly up to 57.5 µM
In short: (§1)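 Cells, 1,000 per well, were allowed to settle for 16 h at 37 C before compound addition. Five concentrations were tested for 48 h, and viability was read by ATPlite luminescence after 15 min at room temperature.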

[2] = test system: CAOV3; conditions: Gynecologic cancer cell panel viability, ATPlite luminescence, 48 h; series mostly up to 57.5 µM
In short: as §1

[3] = test system: CASKI; conditions: Gynecologic cancer cell panel viability, ATPlite luminescence, 48 h; series mostly up to 57.5 µM
In short: as §1

[4] = test system: Es-2; conditions: Gynecologic cancer cell panel viability, ATPlite luminescence, 48 h; series mostly up to 57.5 µM
In short: as §1

[5] = test system: HeLa; conditions: Gynecologic cancer cell panel viability, ATPlite luminescence, 48 h; series mostly up to 57.5 µM
In short: as §1

[6] = test system: Hek293T; conditions: Gynecologic cancer cell panel viability, ATPlite luminescence, 48 h, control line for the selectivity index; series mostly up to 57.5 µM
In short: as §1

[7] = test system: JEG-3; conditions: Gynecologic cancer cell panel viability, ATPlite luminescence, 48 h; series mostly up to 57.5 µM
In short: as §1

[8] = test system: OV90; conditions: Gynecologic cancer cell panel viability, ATPlite luminescence, 48 h; series mostly up to 57.5 µM
In short: as §1

[9] = test system: PA-1; conditions: Gynecologic cancer cell panel viability, ATPlite luminescence, 48 h; series mostly up to 57.5 µM
In short: as §1

[10] = test system: SKOV3; conditions: Gynecologic cancer cell panel viability, ATPlite luminescence, 48 h; series mostly up to 57.5 µM
In short: as §1

[11] = test system: Tov-21-G; conditions: Gynecologic cancer cell panel viability, ATPlite luminescence, 48 h; series mostly up to 57.5 µM
In short: as §1

[12] = test system: Tov112D; conditions: Gynecologic cancer cell panel viability, ATPlite luminescence, 48 h; series mostly up to 57.5 µM
In short: as §1
% is set by controls: 0 for no effect and ±100 for the full control effect.

CC(C)(CNC(=O)c1cccc(-c2noc(C(F)(F)F)n2)c1)c1coc(-c2ccccc2)n1
inactive: Potency [1] | Potency [2] | Potency [3] | Potency [4] | Potency [5] | Potency [6] | Potency [7] | Potency [8] | Potency [9] | Potency [10] | Potency [11] | Potency [12]

COc1c(C)cc(NC(=O)c2nn(Cc3ccc(F)cc3)c3c2CN(C(=O)c2ccc[nH]2)C[C@]3(C)C(N)=O)cc1C
inactive: activity change, negative = cytotoxicity [1] 12.3% [at 11.6 µM] | activity change, negative = cytotoxicity [2] -4.37% [at 11.6 µM] | activity change, negative = cytotoxicity [3] -0.257% [at 11.6 µM] | activity change, negative = cytotoxicity [4] 4.64% [at 11.6 µM] | activity change, negative = cytotoxicity [5] -7.03% [at 11.6 µM] | activity change, negative = cytotoxicity [6] 7.03% [at 11.6 µM] | activity change, negative = cytotoxicity [7] 1.95% [at 11.6 µM] | activity change, negative = cytotoxicity [8] 16.4% [at 11.6 µM] | activity change, negative = cytotoxicity [9] 15.5% [at 11.6 µM] | activity change, negative = cytotoxicity [10] -24.2% [at 11.6 µM] | activity change, negative = cytotoxicity [11] 11.9% [at 11.6 µM] | activity change, negative = cytotoxicity [12] 9.54% [at 11.6 µM]

COC(=O)C[C@H]1C(C)(C)[C@H](OC(=O)c2ccccc2)C2CC3=C4CC(=O)O[C@@H](c5ccoc5)[C@]4(C)CCC3[C@@]1(C)C2=O (stereo partly drawn)
inactive: Potency [1] | Potency [2] | Potency [3] | Potency [4] | Potency [5] | Potency [6] | Potency [7] | Potency [8] | Potency [9] | Potency [10] | Potency [11] | Potency [12]

CNc1cc2[nH]c(=O)n(-c3ccc(NC(=O)NS(=O)(=O)c4ccc(Cl)s4)cc3)c(=O)c2cc1F
inactive: Potency [1] | Potency [2] | Potency [3] | Potency [4] | Potency [5] | Potency [6] | Potency [7] | Potency [8] | Potency [9] | Potency [10] | Potency [11] | Potency [12]

O=S1(=O)CCN(Cc2cc(NCC3CCOCC3)c3[nH]c(-c4ccccc4)cc3c2)CC1
inactive: Potency [1] | Potency [2] | Potency [3] | Potency [4] | Potency [5] | Potency [6] | Potency [7] | Potency [8] | Potency [9] | Potency [10] | Potency [11] | Potency [12]

COC(=O)c1ccnc(-c2cc(C(=O)Nc3ccc(C4(N)CC4)cc3)ccn2)c1
inactive: Potency [1] | Potency [2] | Potency [3] | Potency [4] | Potency [5] | Potency [6] | Potency [7] | Potency [8] | Potency [9] | Potency [10] | Potency [11] | Potency [12]

COC(=O)c1ccc2c(c1)nc(NC(=O)c1ccccc1)n2CCCc1ccccc1
inactive: Potency [1] | Potency [2] | Potency [3] | Potency [4] | Potency [5] | Potency [6] | Potency [7] | Potency [8] | Potency [9] | Potency [10] | Potency [11] | Potency [12]

O=c1[nH]cnc2c([C@@H]3N[C@H](CO)[C@@H](O)[C@H]3O)c[nH]c12
inactive: Potency [1] | Potency [2] | Potency [3] | Potency [4] | Potency [5] | Potency [6] | Potency [7] | Potency [8] | Potency [9] | Potency [10] | Potency [11] | Potency [12]

C=C(C)C1CCC2(C(=O)O)CCC3(C)C(CCC4C5(C)C(C=O)C(O)C(C)(C)C5CCC43C)C12 (stereo not drawn)
inactive: Potency [1] | Potency [2] | Potency [3] | Potency [4] | Potency [5] | Potency [6] | Potency [7] | Potency [8] | Potency [9] | Potency [10] | Potency [11] | Potency [12]

Cc1ccc(CNc2ncnc3ccc(-c4ccc(CO)o4)cc23)o1
inactive: Potency [1] | Potency [2] | Potency [3] | Potency [4] | Potency [5] | Potency [6] | Potency [7] | Potency [8] | Potency [9] | Potency [10] | Potency [11] | Potency [12]

COc1cc(C(=O)NC(=S)Nc2cccc(NC(=O)c3ccccc3)c2)cc(OC)c1OC
inactive: Potency [1] | Potency [2] | Potency [3] | Potency [4] | Potency [5] | Potency [6] | Potency [7] | Potency [8] | Potency [9] | Potency [10] | Potency [11] | Potency [12]

Cc1ccccc1C(C(=O)NC1CCCCC1)N(C(=O)Cn1cnc2ccccc21)c1cccc(F)c1 (stereo not drawn)
inactive: Potency [1] | Potency [2] | Potency [3] | Potency [4] | Potency [5] | Potency [6] | Potency [7] | Potency [8] | Potency [9] | Potency [10] | Potency [11] | Potency [12]

O=C(Nc1ccc(C(F)(F)F)cn1)N1CCN(c2ncccc2C(F)(F)F)CC1
inactive: Potency [1] | Potency [2] | Potency [3] | Potency [4] | Potency [5] | Potency [6] | Potency [7] | Potency [8] | Potency [9] | Potency [10] | Potency [11] | Potency [12]

COc1ccc(S(=O)(=O)Nc2cc(Cl)cc(Cl)c2OC)cc1N1CCNCC1
inactive: Potency [1] | Potency [2] | Potency [3] | Potency [4] | Potency [5] | Potency [6] | Potency [7] | Potency [8] | Potency [9] | Potency [10] | Potency [11] | Potency [12]
